Laboratory results reported in PubChem BioAssay AID1792 (The Scripps Research Institute Molecular Screening Center, 2009).
Out of some 16,000 compounds screened, about 130 (0.81%) were called active. Rule as the data show it: active = inhibition above about 75%; inactive = the rest. For the sample, actives were picked, then their nearest neighbours and some compounds at random.

biological target: NADPH oxidase 1 (Homo sapiens) (UniProt Q9Y5S8); assay: blocks human NADPH oxidase 1 activity (AID 1792); details: HT29 cells, luminol chemiluminescence ROS; at 6.7 µM; active compounds read high
Sequence (Q9Y5S8 whole entry, looked up): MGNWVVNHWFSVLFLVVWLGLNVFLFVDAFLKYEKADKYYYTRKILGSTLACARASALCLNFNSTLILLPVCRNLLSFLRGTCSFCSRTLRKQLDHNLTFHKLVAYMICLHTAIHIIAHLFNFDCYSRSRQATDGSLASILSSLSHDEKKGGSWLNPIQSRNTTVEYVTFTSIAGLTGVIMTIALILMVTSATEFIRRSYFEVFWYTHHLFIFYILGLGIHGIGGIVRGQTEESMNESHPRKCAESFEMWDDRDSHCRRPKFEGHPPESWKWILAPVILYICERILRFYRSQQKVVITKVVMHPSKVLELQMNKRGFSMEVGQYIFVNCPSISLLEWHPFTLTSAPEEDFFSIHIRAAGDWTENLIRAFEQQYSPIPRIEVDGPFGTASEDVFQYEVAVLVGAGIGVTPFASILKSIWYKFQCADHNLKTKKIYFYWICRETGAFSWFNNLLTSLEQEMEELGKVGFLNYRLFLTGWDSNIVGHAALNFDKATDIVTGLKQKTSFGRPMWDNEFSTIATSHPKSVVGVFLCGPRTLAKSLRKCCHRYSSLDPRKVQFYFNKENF

| SMILES | inhibition |
| --- | --- |
| COC(=O)c1cccc(CSc2ncccc2C(=O)O)c1 | -48.1% (inactive) |
| N#C/C(=C\N1CCc2ccccc21)S(=O)(=O)c1ccc(C(F)(F)F)cn1 | -30.5% (inactive) |
| Nc1c(-c2nnc(SCC(=O)c3ccccc3)o2)cnn1-c1ccccc1 | 26.2% (inactive) |
| COC(=O)c1ccccc1N(C)C(=O)c1cc(OC)c(OC)c(OC)c1 | -18% (inactive) |
| O=S(=O)(Cc1nnc(-c2cc(Cl)cc(Cl)c2)o1)c1ccc(Cl)cc1 | -4.49% (inactive) |
| O=C(CSC1=NCCc2ccccc21)Nc1ccc(F)cc1F | 0% (inactive) |
| CCOC(=O)c1sc2ccccc2c1N | -25.5% (inactive) |
| CC(C)(C)c1csc(Sc2ccc([N+](=O)[O-])cc2[N+](=O)[O-])n1 | -42.4% (inactive) |
| CC(C)n1c(SCC(=O)c2cccc([N+](=O)[O-])c2)nc2cc(C(F)(F)F)ccc21 | 4.76% (inactive) |
| CCOC(=O)N1CCN(CC(O)COc2ccc(OC(F)(F)F)cc2)CC1 (stereo not drawn) | -47.2% (inactive) |
| COc1ccc(/C=N/N2CCC(=O)Nc3ccccc32)c(OC)c1 | -3% (inactive) |
| Cc1ccc(NC(=S)C(C#N)C(=O)N2CCCC2)c(C)c1 (stereo not drawn) | -73.4% (inactive) |
| CN1CCCCC(C2=C(Cl)C(=O)CCC2)C1=O (stereo not drawn) | -2.08% (inactive) |
| O=C(CNC(=O)c1ccccc1F)c1ccc(Br)cc1 | -16.2% (inactive) |
| CCCCC#Cc1cncc(C(=O)NNC(=O)Nc2ccc(Cl)cc2)c1 | 11.2% (inactive) |
| CSc1ccc(C(F)(F)F)cc1NC(=S)Nc1ccccc1 | -18% (inactive) |
| CCOC(=O)/C(C#N)=C/N/S(C)=N/N=C/c1ccc(N(C)C)cc1 (stereo not drawn) | 3.26% (inactive) |
| FC(F)(F)c1cc(-c2ccc(Br)cc2)n[nH]1 | -47% (inactive) |
| CS(=O)(=NC(=O)c1cc2ccccc2o1)c1ccc(Cl)cc1 (stereo not drawn) | 3.12% (inactive) |
| CN(C)c1ccc(C=Nc2ccc(S(N)(=O)=O)cc2)cc1 | -7.18% (inactive) |
| O=C(c1ccc(C#Cc2ccccc2)o1)N1CCCCC1 | -23.7% (inactive) |
| O=C(O)C#Cc1cccc2ccccc12 | -49.7% (inactive) |
| N#CC(C#N)=C/C=C(/Sc1nc2cc(Cl)ccc2s1)c1ccc(Cl)cc1 | -27.8% (inactive) |
| COc1ccc(NC(NC(=O)c2ccc(OC)cc2)(C(F)(F)F)C(F)(F)F)cc1 | -26.1% (inactive) |
| O=C(Nc1ccc(C(F)(F)F)cc1)Nc1ccccc1C(=O)O | -32.5% (inactive) |
| NNC(=O)c1ccc(Cl)cc1Cl | -29.6% (inactive) |

| SMILES | inhibition |
| --- | --- |
| O=C(O)CC1(CC(=O)NCc2ccco2)CCCCC1 | -9.49% (inactive) |
| C#CC(C)(CC)OCC(O)CS(=O)(=O)O (stereo not drawn) | -13.2% (inactive) |
| O=C(NNc1ccc(C(F)(F)F)cn1)c1ccccc1Cl | 40.9% (inactive) |
| Cc1cc(C(=O)NNC(=O)c2cc(C)n(C(C)(C)C)n2)no1 | -45.9% (inactive) |
| O=C1C=C(NNc2ccccc2)CCC1 | -9.52% (inactive) |
| Cc1oc(-c2ccc(Cl)cc2)cc1C(=O)O/N=C(\N)Cc1nc2cccnc2n1C1CC1 | 86.4% (active) |
| COc1ccc(NC(=S)Nc2ccc(OC)cc2)cc1 | 3.7% (inactive) |
| Cn1nnnc1SCC(=O)Nc1ccc(OC(F)(F)F)cc1 | 12% (inactive) |
| COc1ccc(Cc2nnc(SC)[nH]c2=O)cc1 | -41.8% (inactive) |
| CCCCNC(=O)OCCSCCS(=O)(=O)c1ccc(Cl)cc1 | -35% (inactive) |
| O=C(NCc1cc2ccccc2s1)C1CN(C(c2ccccc2)c2ccccc2)C1 | -2.49% (inactive) |
| CC1(C)C=Cc2cc(-c3noc(-c4ccccc4)n3)ccc2O1 | -38.9% (inactive) |
| CCOC(=O)Cc1cnc(NN=C2C3CC4CC(C3)CC2C4)s1 | 55.1% (inactive) |
| CCCCNc1nc(N)ns1 | -43% (inactive) |
| Cc1nc(-c2ccccn2)n2nnnc2c1Cl | -68.7% (inactive) |
| FC(F)(F)c1cnc(NN=C2CCSCC2)c(Cl)c1 | -21.6% (inactive) |
| COc1ccc(OCCC(=O)NNC(=S)Nc2cc(Cl)ccc2Cl)cc1 | -22.8% (inactive) |
| Cc1ncn2cc(-c3ccc(Cl)cc3Cl)[nH]c(=O)c12 | -12% (inactive) |
| CN(NS(=O)(=O)CS(C)(=O)=O)c1ncccc1[N+](=O)[O-] | -4.72% (inactive) |
| Cc1c(C(=O)Nc2ccccc2)sc2cc(C(C)(C)C)sc12 | 4.35% (inactive) |
| Cc1ccc2oc(-c3cccs3)nc2c1 | -69.6% (inactive) |
| O=C(Nc1ccccc1)N1CCN(Cc2ccccc2)CC1 | -18.5% (inactive) |
| O=C(Nc1ccc(C(F)(F)F)cn1)c1ccc(Oc2cc(Cl)cc(Cl)c2)o1 | -58.2% (inactive) |
| COc1ccc(OC)c(CCCc2cc(OC)ccc2OC)c1 | -22.8% (inactive) |
| O=C1C(Cl)=C(Oc2cc(Cl)c(Cl)cc2Cl)C(=O)c2ccccc21 | 64% (inactive) |
| COc1ccc(COCC(O)CN2CCC(C(N)=O)CC2)cc1 (stereo not drawn) | -52.2% (inactive) |

| SMILES | inhibition |
| --- | --- |
| COC(=O)c1ccc(/C=C2\C(=O)Nc3ccccc32)n1-c1ccc(F)cc1 | -9.26% (inactive) |
| CCCCOC(=O)c1ccc(-c2ccccn2)s1 | -10.4% (inactive) |
| Cc1nc(-n2cccc2)sc1C(=O)N/N=C/c1ccccc1Cl | 6.52% (inactive) |
| COC(OC)c1ccnc(SCC(=O)Nc2ccc(C(C)C)cc2)n1 | -5.58% (inactive) |
| CCOC(=O)c1sc(SC)c(-c2ccccc2)c1N | 0% (inactive) |
| Cc1c(S(=O)(=O)c2ccc(Cl)cc2)csc1C(=O)Nc1ccc2c(c1)OCCO2 | -34.3% (inactive) |
| N#CNC(N)=Nc1cc(Cl)ccc1Cl | -53.6% (inactive) |
| N/C(=N/OC(=O)NC(=O)c1c(Cl)cccc1Cl)c1ccc(F)cc1F | -11.4% (inactive) |
| O=C(NCc1ccccc1)c1cc2sccc2s1 | -33% (inactive) |
| CC(C)(C)c1ccc(NC(=O)c2ccco2)c(NC(=O)C(Cl)(Cl)Cl)c1 | 6.12% (inactive) |
| CS/C(=N/S(=O)(=O)c1c(C)noc1C)NNC(=O)Nc1ccc(Cl)cc1 | 20% (inactive) |
| Nc1[nH]c(=O)nc2nc[nH]c12 | 10.8% (inactive) |
| O=S(=O)(c1ccc2c(c1)OCCO2)N1CCN(c2ccc(C(F)(F)F)cn2)CC1 | -13.2% (inactive) |
| CCOC1=NC(C(F)(F)F)(C(F)(F)F)N=C(N2CCOCC2)O1 | -12.7% (inactive) |
| CN(C)/C=N/NC(=O)c1nc(-c2cccc(-n3cccc3)c2)no1 | 18.8% (inactive) |
| Fc1ccc(NC(=S)N2CCN=C2Nc2ccc(F)cc2)cc1 | -49.7% (inactive) |
| Cc1oc(-c2ccc(Cl)cc2)cc1C(=O)N1CCOCC1 | 4.54% (inactive) |
| Cc1ccc(S(=O)(=O)N/N=C/c2ccc(O)cc2O)cc1 | -34.9% (inactive) |
| N/C(=N\OS(=O)(=O)c1ccc(C(F)(F)F)cc1)C1CSCCS1 (stereo not drawn) | -14.1% (inactive) |
| Cc1nn(C)c(C)c1Sc1nccc(-c2cccnc2)n1 | 17.5% (inactive) |
| Cc1cc(Cl)ccc1NC(=S)NNC(=S)Nc1ccc(F)cc1 | 87.6% (active) |
| COC(=O)c1ccccc1-c1c2ccc(=O)cc-2oc2cc(O)ccc12 | -13% (inactive) |
| COc1cc(OC)nc(/N=C/c2nc(-c3ccccc3)oc2O)n1 | 16.6% (inactive) |
| COc1cc(-c2n[nH]c(=S)n2Cc2ccccc2)cc(OC)c1OC | -31.5% (inactive) |
| O=c1c(-c2nc(-c3ccc(C(F)(F)F)cc3)no2)cnc2n1CCS2 | -4.83% (inactive) |
| COc1ccccc1C1CCN(c2ccc([N+](=O)[O-])cn2)CC1 | 18% (inactive) |

| SMILES | inhibition |
| --- | --- |
| CSc1nsc(SC)c1C(=O)Nc1cc(C(F)(F)F)cc(C(F)(F)F)c1 | -44% (inactive) |
| O=C(Cn1c(=Nc2ccc(F)cc2)oc2ccccc2c1=O)c1ccccc1 | -0.92% (inactive) |
| O=C(NCc1cccnc1)Nc1cccc(NC(=O)NCc2cccnc2)c1F | -23.7% (inactive) |
| OC(CNCc1ccc2c(c1)OCO2)COc1ccccc1 (stereo not drawn) | -16.2% (inactive) |
| N#CCCN(CCc1ccccn1)S(=O)(=O)c1ccc2c(c1)CCO2 | 35.1% (inactive) |
| Cc1ccc(OC(=O)c2nn(-c3ccccc3)nc2C)c([N+](=O)[O-])n1 | -75.6% (inactive) |
| Clc1ccc(-c2csc(N/N=C\c3ccn[nH]3)n2)cc1 | 19% (inactive) |
| COc1ccccc1N1CCN(C/C(N)=N/O)CC1 | -72.5% (inactive) |
| FC(F)(F)c1ccc(/C=N/Nc2nccc(C(F)(F)F)n2)cc1 | -24.2% (inactive) |
| CC1(C)CC(=O)c2c(NCc3ccco3)sc(C#N)c2C1 | -14.6% (inactive) |
| CC1CN=C(N(Cc2cccnc2)C(=O)Nc2ccc(Cl)c(Cl)c2)S1 (stereo not drawn) | 11.1% (inactive) |
| CN(C)CCC(O)c1ccc2c(c1)OCCCCO2 (stereo not drawn) | -25.5% (inactive) |
| COc1ccc(S(=O)c2ccccc2C(=O)O)c(C(=O)O)c1 (stereo not drawn) | -11.3% (inactive) |
| NNC(=O)CC1C(=O)NCCN1Cc1c(Cl)cccc1Cl (stereo not drawn) | 14.9% (inactive) |
| CCOC(=O)CC(=O)CSc1nnc(N)s1 | -48% (inactive) |
| CCCCc1ccc(S(N)(=O)=O)cc1 | -14.9% (inactive) |
| COc1ccc2c(OC(C)=O)coc2c1 | -103% (inactive) |
| Cc1ccc(CSC(=N)N)cc1 | -35.4% (inactive) |
| Cc1ccc(S(C)(=O)=NC(=O)NS(=O)(=O)Oc2ccc(Cl)cc2Cl)cc1 (stereo not drawn) | -64.7% (inactive) |
| N/C(CC(=O)Nc1ccc(F)c(Cl)c1)=N\O | 8.11% (inactive) |
| N#CCc1ccc(NC(=O)c2ccccc2C(=O)Nc2ccc(CC#N)cc2)cc1 | -21.7% (inactive) |
| O=C1CCCCC(=O)c2ccccc2N1 | -36.9% (inactive) |
| COc1ccc(NC(=O)C2CC(C)=C(C)CC2C(=O)O)c(N2CCOCC2)n1 (stereo not drawn) | -11.6% (inactive) |
| CCOC(=O)/C(=N/Nc1ccccc1)C(C)=N | -20% (inactive) |
| CC(OC(=O)c1cccc(Cl)c1)c1ccc[n+](C)c1 (stereo not drawn) | -47.2% (inactive) |
